This passage reports binding signal results from article PMC7862700, “An all-to-all approach to the identification of sequence-specific readers for epigenetic DNA modifications on cytosine”.

Assay in all cases: DAPPL (digital affinity profiling via proximity ligation, sequencing); 10 mM Tris-HCl pH 7.5, 50 mM NaCl, 1 mM DTT, 4% glycerol, room temperature, 30 min; GST-TFs on glutathione beads, 16-mer random dsDNA library, 0.1% formaldehyde crosslink after washing; high values mean tight binding
Settings in all cases: protein: recombinant; tags: N-terminal GST; dsDNA, one strand shown

One experiment deals with T1, SPIC (Homo sapiens, UniProt Q8N5J4 1-248).
T1 sequence: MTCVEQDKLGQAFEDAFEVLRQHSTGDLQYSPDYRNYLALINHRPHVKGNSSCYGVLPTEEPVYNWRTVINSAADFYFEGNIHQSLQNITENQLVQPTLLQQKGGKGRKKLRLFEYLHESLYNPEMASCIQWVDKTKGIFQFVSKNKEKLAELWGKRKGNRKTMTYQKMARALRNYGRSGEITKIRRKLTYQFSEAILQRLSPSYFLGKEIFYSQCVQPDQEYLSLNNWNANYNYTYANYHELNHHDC
The gist of the method:
(§1)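 Binding signal is defined as a hexamer's read frequency for one factor over its frequency for the tag-only sample. To obtain reads, GST-fused human transcription factors were expressed in yeast, captured on glutathione beads, barcoded with DNA and pooled with that sample. Pools met 200 nmole of a 16-mer random double-stranded DNA library in Tris/NaCl/DTT/glycerol buffer for 30 min at room temperature before washing, 0.1% formaldehyde crosslinking, proximity ligation (BsaI/T4 ligase, 1 h, 37 °C), PCR and Illumina NextSeq500 sequencing.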

The target of another experiment is T2, ERF (Homo sapiens, UniProt P50548 1-548).
T2 sequence: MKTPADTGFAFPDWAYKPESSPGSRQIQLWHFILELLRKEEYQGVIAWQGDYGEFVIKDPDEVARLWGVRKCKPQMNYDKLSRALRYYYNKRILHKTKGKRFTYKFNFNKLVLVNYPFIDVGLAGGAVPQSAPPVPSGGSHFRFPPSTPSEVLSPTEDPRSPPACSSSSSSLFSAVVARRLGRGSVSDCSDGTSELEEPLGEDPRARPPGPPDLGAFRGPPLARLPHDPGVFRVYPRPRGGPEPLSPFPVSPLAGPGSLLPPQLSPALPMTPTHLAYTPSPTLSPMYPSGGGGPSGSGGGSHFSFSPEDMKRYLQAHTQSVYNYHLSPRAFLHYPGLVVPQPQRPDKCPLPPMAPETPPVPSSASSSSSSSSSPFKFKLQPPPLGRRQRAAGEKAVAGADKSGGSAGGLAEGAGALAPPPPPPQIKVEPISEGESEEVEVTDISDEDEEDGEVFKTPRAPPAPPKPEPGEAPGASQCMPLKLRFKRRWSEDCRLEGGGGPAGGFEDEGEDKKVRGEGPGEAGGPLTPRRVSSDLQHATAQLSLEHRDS
The gist of the method: as §1

The target in another experiment is T3, ELK4 (Homo sapiens, UniProt P28324-2 1-405).
T3 sequence: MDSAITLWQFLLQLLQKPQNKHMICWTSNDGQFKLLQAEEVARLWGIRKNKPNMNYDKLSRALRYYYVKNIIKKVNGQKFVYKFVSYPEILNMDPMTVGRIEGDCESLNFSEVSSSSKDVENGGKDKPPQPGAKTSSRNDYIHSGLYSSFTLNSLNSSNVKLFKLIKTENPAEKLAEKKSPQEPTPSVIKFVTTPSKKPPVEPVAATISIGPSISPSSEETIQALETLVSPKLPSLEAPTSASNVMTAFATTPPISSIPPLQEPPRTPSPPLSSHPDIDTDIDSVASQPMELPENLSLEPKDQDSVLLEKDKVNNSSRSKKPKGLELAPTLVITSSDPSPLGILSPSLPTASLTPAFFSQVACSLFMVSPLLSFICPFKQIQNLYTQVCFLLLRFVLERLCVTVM
The gist of the method: as §1

Another experiment addresses T4, ELK1 (Homo sapiens, UniProt P19419 1-428).
T4 sequence: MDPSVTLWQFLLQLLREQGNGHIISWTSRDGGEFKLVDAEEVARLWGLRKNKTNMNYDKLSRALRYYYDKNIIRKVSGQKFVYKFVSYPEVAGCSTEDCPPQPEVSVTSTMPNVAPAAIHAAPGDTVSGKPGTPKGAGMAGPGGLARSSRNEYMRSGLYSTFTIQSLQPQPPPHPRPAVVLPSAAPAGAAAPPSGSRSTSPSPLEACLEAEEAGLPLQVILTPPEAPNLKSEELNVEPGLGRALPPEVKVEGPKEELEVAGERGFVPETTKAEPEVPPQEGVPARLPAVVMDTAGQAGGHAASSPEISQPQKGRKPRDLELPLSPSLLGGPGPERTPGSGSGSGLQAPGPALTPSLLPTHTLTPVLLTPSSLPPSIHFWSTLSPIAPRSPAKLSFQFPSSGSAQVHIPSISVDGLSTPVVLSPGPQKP
The method, boiled down: as §1

The target in another experiment is ELF1 (Homo sapiens, UniProt P32519 1-619). The gist of the method:
as §1

A further experiment addresses T5, EHF (Homo sapiens, UniProt Q9NZC4 1-300).
T5 sequence: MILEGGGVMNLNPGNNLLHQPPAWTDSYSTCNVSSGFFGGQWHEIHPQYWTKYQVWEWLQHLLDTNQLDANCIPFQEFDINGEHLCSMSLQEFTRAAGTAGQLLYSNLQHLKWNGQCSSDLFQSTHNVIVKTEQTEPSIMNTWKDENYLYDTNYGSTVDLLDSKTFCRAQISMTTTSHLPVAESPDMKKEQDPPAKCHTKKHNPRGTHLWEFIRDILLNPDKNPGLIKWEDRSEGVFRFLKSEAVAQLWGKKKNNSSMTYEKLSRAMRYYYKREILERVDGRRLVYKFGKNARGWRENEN
The method, boiled down: as §1

For a further experiment, the target named is SPI1 (Homo sapiens, UniProt P17947 1-270). The method, boiled down: as §1
Another experiment deals with T6, ELK3 (Homo sapiens, UniProt P41970 1-407).
T6 sequence: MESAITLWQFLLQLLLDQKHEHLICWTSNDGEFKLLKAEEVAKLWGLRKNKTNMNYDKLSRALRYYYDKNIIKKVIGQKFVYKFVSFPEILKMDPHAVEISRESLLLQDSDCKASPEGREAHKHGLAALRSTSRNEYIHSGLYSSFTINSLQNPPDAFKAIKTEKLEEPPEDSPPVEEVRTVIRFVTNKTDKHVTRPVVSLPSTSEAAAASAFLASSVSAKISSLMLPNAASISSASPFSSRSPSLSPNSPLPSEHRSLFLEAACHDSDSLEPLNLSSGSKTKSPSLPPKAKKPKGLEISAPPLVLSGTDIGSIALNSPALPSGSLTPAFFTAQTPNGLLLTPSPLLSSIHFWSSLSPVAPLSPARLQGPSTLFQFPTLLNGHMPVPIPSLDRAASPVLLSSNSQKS
The method, boiled down:
as §1

The target of the next experiment is ELF4 (Homo sapiens, UniProt Q99607 1-663). The method, boiled down:
as §1

The target in another experiment is T7, ETV2 (Homo sapiens, UniProt O00321 1-342).
T7 sequence: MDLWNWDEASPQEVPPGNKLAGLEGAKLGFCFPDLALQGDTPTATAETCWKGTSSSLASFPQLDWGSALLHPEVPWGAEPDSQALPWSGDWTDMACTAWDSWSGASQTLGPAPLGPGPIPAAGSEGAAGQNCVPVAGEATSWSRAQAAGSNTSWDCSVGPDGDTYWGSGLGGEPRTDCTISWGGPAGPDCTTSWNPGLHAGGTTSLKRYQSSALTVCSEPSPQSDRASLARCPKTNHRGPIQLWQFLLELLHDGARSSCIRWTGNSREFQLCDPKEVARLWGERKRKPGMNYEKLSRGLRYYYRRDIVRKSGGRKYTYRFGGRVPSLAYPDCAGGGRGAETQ
The gist of the method: as §1

Another experiment concerns the target T8, ELF3 (Homo sapiens, UniProt P78545 1-371).
T8 sequence: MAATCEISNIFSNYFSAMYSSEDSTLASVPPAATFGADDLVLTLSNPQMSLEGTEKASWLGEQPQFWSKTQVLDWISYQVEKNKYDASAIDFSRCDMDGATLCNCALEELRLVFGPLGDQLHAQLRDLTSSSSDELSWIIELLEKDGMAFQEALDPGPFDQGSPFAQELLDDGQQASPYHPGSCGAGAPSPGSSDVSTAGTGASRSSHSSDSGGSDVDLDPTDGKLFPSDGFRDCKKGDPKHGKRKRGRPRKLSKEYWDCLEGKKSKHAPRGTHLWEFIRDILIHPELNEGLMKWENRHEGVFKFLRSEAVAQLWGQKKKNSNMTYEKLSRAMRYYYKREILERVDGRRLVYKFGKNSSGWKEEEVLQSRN
The method, boiled down: as §1

The next experiment has as its target CRX (Homo sapiens, UniProt O43186 1-299). The method, boiled down:
as §1

The target of another experiment is T9, SPDEF (Homo sapiens, UniProt O95238 1-335).
T9 sequence: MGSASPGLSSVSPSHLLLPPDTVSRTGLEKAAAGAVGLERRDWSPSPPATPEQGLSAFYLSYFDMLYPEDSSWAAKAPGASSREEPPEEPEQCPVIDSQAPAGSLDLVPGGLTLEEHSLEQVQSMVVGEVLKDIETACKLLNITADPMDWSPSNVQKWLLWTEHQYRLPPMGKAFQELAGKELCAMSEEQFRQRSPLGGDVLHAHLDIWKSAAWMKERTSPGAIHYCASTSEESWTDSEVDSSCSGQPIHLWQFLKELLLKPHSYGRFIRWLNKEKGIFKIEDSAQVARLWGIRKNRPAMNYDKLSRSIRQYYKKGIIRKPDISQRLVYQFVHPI
The method, boiled down: as §1

Another experiment concerns the target T10, ETV7 (Homo sapiens, UniProt Q9Y603 1-341).
T10 sequence: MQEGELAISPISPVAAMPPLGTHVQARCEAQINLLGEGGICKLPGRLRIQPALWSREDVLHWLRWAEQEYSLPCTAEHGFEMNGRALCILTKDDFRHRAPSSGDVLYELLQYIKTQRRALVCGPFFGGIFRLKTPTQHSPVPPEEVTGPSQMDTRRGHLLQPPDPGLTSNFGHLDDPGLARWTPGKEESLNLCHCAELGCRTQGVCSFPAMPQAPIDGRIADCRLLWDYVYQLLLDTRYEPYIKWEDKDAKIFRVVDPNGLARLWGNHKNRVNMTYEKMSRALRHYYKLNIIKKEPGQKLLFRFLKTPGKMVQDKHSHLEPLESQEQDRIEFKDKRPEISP
The gist of the method: as §1

A further experiment concerns the target T11, ETV3 (Homo sapiens, UniProt P41162-2 1-143).
T11 sequence: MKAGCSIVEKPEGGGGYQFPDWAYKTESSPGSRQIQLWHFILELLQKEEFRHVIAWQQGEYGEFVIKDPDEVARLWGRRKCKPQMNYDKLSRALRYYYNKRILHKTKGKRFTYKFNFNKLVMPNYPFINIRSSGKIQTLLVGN
The method, boiled down: as §1

Sequence of ELF1 (P32519 whole entry): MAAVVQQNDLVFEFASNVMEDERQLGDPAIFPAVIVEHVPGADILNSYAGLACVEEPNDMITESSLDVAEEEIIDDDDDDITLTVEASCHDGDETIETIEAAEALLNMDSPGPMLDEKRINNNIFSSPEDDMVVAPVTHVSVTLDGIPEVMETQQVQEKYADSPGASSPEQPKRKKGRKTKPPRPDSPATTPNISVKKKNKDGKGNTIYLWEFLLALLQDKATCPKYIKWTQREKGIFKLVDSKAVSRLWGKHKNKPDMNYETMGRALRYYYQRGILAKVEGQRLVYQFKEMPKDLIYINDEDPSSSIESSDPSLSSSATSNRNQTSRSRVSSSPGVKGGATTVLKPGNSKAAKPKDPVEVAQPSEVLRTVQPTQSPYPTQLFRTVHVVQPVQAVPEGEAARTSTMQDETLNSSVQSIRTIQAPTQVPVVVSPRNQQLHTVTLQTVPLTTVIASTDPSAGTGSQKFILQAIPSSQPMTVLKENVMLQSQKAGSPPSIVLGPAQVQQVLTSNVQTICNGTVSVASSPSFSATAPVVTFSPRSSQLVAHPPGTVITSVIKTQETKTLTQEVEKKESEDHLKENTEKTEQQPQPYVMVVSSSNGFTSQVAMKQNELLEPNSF
Sequence of ELF4 (Q99607 whole entry): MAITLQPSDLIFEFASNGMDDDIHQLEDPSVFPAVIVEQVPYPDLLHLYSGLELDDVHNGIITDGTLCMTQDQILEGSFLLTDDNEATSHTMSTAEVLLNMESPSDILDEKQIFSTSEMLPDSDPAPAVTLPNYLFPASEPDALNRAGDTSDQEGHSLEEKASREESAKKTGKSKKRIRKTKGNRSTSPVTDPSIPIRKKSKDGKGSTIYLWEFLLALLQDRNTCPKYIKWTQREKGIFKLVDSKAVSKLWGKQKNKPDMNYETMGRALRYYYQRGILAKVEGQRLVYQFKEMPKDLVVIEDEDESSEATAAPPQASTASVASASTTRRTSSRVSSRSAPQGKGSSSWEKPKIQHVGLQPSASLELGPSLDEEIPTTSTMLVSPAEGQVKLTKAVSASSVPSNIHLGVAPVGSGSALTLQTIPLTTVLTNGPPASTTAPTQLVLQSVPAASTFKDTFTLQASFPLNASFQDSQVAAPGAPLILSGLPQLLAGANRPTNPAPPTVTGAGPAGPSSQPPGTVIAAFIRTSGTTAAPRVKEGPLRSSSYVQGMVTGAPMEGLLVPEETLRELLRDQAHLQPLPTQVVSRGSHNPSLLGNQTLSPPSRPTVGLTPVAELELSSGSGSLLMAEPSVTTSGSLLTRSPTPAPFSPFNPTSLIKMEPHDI
Sequence of CRX (O43186 whole entry): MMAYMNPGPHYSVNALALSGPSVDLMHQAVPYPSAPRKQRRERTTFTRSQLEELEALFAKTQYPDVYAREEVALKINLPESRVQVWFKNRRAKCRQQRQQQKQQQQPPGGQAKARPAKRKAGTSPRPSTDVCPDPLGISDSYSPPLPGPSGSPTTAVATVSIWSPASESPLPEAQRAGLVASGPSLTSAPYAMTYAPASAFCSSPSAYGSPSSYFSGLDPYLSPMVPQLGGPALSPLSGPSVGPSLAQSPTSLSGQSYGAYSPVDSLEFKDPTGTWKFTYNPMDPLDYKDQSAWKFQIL

Turning to AGCACG, the binding signal was 1.02 fold enrichment (6-mer frequency, TF over GST control) with SPIC and 1.01 fold enrichment (6-mer frequency, TF over GST control) with ERF.

With GCAAGC, the binding signal with ELK4 was 1.07 fold enrichment (6-mer frequency, TF over GST control).

Turning to TAACGT, the binding signal was 1.02 fold enrichment (6-mer frequency, TF over GST control) with ELK1; 1.01 fold enrichment (6-mer frequency, TF over GST control) with ELF1; 1.02 fold enrichment (6-mer frequency, TF over GST control) with EHF; 1.03 fold enrichment (6-mer frequency, TF over GST control) in the experiment with SPI1; 1.08 fold enrichment (6-mer frequency, TF over GST control) with ELK3; 1.01 fold enrichment (6-mer frequency, TF over GST control) in the experiment with ELF4. Moreover, the binding signal with ELK4 was 1.06 fold enrichment (6-mer frequency, TF over GST control); in the experiment with ETV2, 1.02 fold enrichment (6-mer frequency, TF over GST control); with ELF3, 1.06 fold enrichment (6-mer frequency, TF over GST control); with CRX, 1.16 fold enrichment (6-mer frequency, TF over GST control); with ERF, 1.07 fold enrichment (6-mer frequency, TF over GST control); with SPDEF, 1.05 fold enrichment (6-mer frequency, TF over GST control). The binding signal is 1.01 fold enrichment (6-mer frequency, TF over GST control) with ETV7 and 1.04 fold enrichment (6-mer frequency, TF over GST control) with ETV3.
